tim23-1 inh: tim23-1 yeast growth inhibition | hit rate 1.3% among 330,000 | S. cerevisiae tim23-1 growth, BacTiter-Glo luminescence, 24 h | inhibition, % at 20 µM;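 active = growth inhibition of the mutant yeast at or above 50%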;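 note: temperature-sensitive mutant grown at 25 °C; plate controls were DMSO-treated mutant yeast for no effect and medium wells lacking yeast for full effect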
TIM10 inh: TIM10 yeast growth inhibition; S. cerevisiae TIM10 strain growth, BacTiter-Glo luminescence, 24 h; hit rate 1.4% among 330,000; inhibition, % at 10 µM; AID 463195;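 active = inhibition of 40% or more at the single tested concentration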;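 note: wild-type TIM10 isogenic control strain grown at permissive 25 °C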
Calb FLC: C. albicans growth modulation with fluconazole; hit rate 0.57% among 300,000; AID 1979; C. albicans CaCi-2 (fluconazole-resistant clinical isolate) + fluconazole, Alamar Blue growth, 48 h; growth inhibition, % (concentration not given with the values);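 active = growth inhibition above about 58% in most replicates, limit read from the data, passing the limit was not always enough; inconclusive = exactly half the replicates above a set limit; inactive = most replicates below a set limit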;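 note: all wells also contain fluconazole at 8 µg/ml as a sub-toxic cotreatment; 0% = median of DMSO wells and 100% = median of geldanamycin control wells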
SKKanGAS inh: blocks kanamycin growth of S. pyogenes SKKanGAS strain; hit rate 1.3% among 300,000; BacTiter-Glo, 6 h; AID 1662; inhibition, % at 7.5 µM;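 active = mean replicate score, as percent of positive control median, at least 50; inconclusive = mean below 50 but one replicate at or above 50; inactive = mean and every replicate below 50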;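 note: strain carries kanamycin resistance gene driven by streptokinase promoter and grows in 40 µg/ml kanamycin; loss of luminescence reflects streptokinase promoter inhibition or plain growth inhibition; 0% = median of DMSO wells and 100% = positive control at its reference dose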
PfHsp90 yeast 2: inhibits growth of yeast expressing Plasmodium falciparum Hsp90 | S. cerevisiae expressing PfHsp90, BacTiter-Glo ATP, 48 h; yeast lacking PDR1 and PDR3 efflux regulators | inhibition, % at 9.4 µM | hit rate 0.32% among 310,000 | AID 504621;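 active = every replicate shows inhibition above about 80%, whatever the replicate mean, limit read from the data; inconclusive = mean inhibition reaches the set limit but some replicate falls short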;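 note: 0% = DMSO neutral controls and 100% = 20 µM radicicol positive controls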
tim10-1 inh: tim10-1 yeast growth inhibition; inhibition, % at 20 µM; AID 463190; S. cerevisiae tim10-1 ts strain growth, BacTiter-Glo, 24 h; hit rate 2.2% among 330,000;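 active = inhibition of at least 40%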;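 note: mutant grown at 25 °C; 0% = DMSO wells with yeast and 100% = wells holding no yeast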
tim23-1 conf: confirmation of tim23-1 mutant yeast growth inhibitors. hit rate 83% among 4,400. AID 463218. inhibition, % at 20 µM. shares compounds with tim23-1 inh. S. cerevisiae tim23-1 growth, BacTiter-Glo luminescence, 24 h;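 active = inhibition above about 39% in either of two replicate wells at 20 µM, limit read from the data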;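 note: temperature-sensitive tim23-1 mutant grown at 25 °C; 0% = DMSO wells with yeast and 100% = medium wells without yeast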
Active calls of the source: *; u = inconclusive; x = no result shown. Shown are actives, neighbours in structure and some others; about 4.7% of the full set was active somewhere.

SMILES	tim23-1 inh	TIM10 inh	Calb FLC	SKKanGAS inh	PfHsp90 yeast 2	tim10-1 inh	tim23-1 conf
CN(C)c1ccc(C2Nc3ccccc3C(=O)N2NS(C)(=O)=O)cc1 (stereo not drawn)	-5	5	-5	-1	35	10	x
Cc1nn(-c2ccccc2)c2sc(C(=O)NC3CCCCC3)cc12	4	7	u	11	10	4	x
Fc1ccc(CSc2nc3ccccc3[nH]2)c2ccccc12	56*	39	6	50*	-44	32	55*
CCOC(=O)Nc1ccc(C(=O)Oc2ccccc2)c(O)c1	57*	20	9	-2	11	19	54*
Oc1ccccc1/C=N/NC(=S)NC1CC2CCC1C2 (stereo not drawn)	66*	5	-2	70*	-50	28	37
COc1ccc(-c2cc(-c3ccc(C)cc3)n[nH]2)c(O)c1	54*	21	36	77*	1	8	-21
CC(C)[C@H](NC(=O)c1ccccc1)C(=O)OCC(=O)Nc1ncc(Cl)cc1Cl	16	-8	x	x	-7	2	x
Cc1ccc(Nc2nc(Cl)nc(NC(C)(C)C)n2)cc1	50*	14	94*	41	-17	32	40*
CC(C)CN=Cc1c(O)c([N+](=O)[O-])cc2oc3c(c12)CCCC3	66*	40	-5	-8	-12	37	1
CCN(CC(=O)Nc1c(F)cccc1F)C(=O)c1ccc2c(c1)S(=O)(=O)N=C1CCCCCN12	8	1	-6	-3	1	18	x
O=C1C=C(c2ccc3ncccc3c2)C[C@@H](c2ccc(Cl)cc2)C1	52*	9	x	x	-4	0	28
CN(CC(=O)Nc1ccc(F)cc1)C(=O)CSc1nnc(Cc2ccccc2)o1	9	6	x	x	10	1	x
OC[C@@H]1[C@@H](c2ccc(Cl)cc2)C(c2ccccc2)=NN1c1ccccc1	53*	6	x	x	-52	17	34
COc1ccc(-c2n[nH]c(=S)nc2-c2ccc(OC)cc2)cc1	26	1	0	5	15	27	x
COC(=O)CC1COc2ccccc2N1C(=O)c1ccc(C(C)(C)C)cc1 (stereo not drawn)	53*	25	-23	4	3	21	38
CC(Sc1nc(N)cc(N)n1)C(=O)Nc1ccc(N2CCOCC2)cc1 (stereo not drawn)	-5	-1	x	x	-11	-1	x
N/C(=N\OC(=O)CCC1CCCC1)c1ccccn1	30	27	-9	-2	1	20	x
COc1cccc(C2CC(c3cccs3)=NN2C(=O)CSc2nc3ccccc3s2)c1OC (stereo not drawn)	25	12	6	5	-9	31	x
CCCC(=O)NC(c1ccc(N(C)C)cc1)c1c(O)ccc2ccccc12 (stereo not drawn)	21	22	-1	4	22	33	x
O=C(CCl)Nc1cn(-c2ccccc2)nc1-c1ccc(F)cc1	61*	12	-9	-1	x	28	32
CCC(=O)N(C)/C=C1\Sc2ccccc2C1=O	53*	-15	-2	3	23	-25	5
Cc1cccc(OCc2nnc(SCC(=O)N3c4ccccc4CCc4ccccc43)o2)c1	33	13	-2	5	-31	17	x
Cc1c(C(=O)OC(C)C)sc(NC(=O)c2cnccn2)c1C(=O)OC(C)C	x	x	x	x	1	x	x
O=C(NC(=S)Nc1ccc(Cl)cn1)c1cc([N+](=O)[O-])ccc1N1CCOCC1	4	-4	-3	7	-2	-15	x
C=CCn1c(SCc2cc(=O)n3ccsc3n2)nc2ccccc2c1=O	51*	5	-20	5	-63	11	56*
SMILES	tim23-1 inh	TIM10 inh	Calb FLC	SKKanGAS inh	PfHsp90 yeast 2	tim10-1 inh	tim23-1 conf
O=C(COc1ccc(Br)cc1)NC(=S)Nc1ccccc1N1CCOCC1	10	2	x	5	0	17	x
COc1ccc(S(=O)(=O)Nc2c(C)cccc2C)cc1-n1cnnn1	3	17	-9	1	-11	-14	x
CCOC(=O)Nc1ccc(C(=O)/C=C/c2ccccc2)cc1	58*	27	1	-12	6	27	40
Cc1cccc(C(=O)Oc2cccc3c(O)cccc23)c1	69*	21	11	9	-14	0	51*
COc1ccc(-c2ccccc2NC(=O)C2CCCN(Cc3ccc(C)o3)C2)cc1 (stereo not drawn)	9	-1	6	-1	11	16	x
O=C(CCCCC(=O)NN=Cc1ccccc1O)NN=Cc1ccccc1O	x	x	x	x	10	x	x
CCCc1cc(=O)oc2cc(OC(=O)CN3C(=O)NC4(CCCC4)C3=O)ccc12	15	12	-6	-1	-19	4	x
CCN(CC)CCCn1c2c(c(SCC(=O)N3CCCc4ccccc43)nc1=O)CCC2	0	-1	1	-3	-16	5	x
O=Cc1cn(-c2ccccc2)nc1-c1cccnc1	62*	40	3	-3	1	28	57*
O=S1(=O)N[C@@H](Cc2ccccc2)COc2cc(Br)ccc21	70*	3	x	x	11	26	42*
CCOc1ccc(-c2cccc(NC(=O)c3ccco3)c2)nn1	54*	-24	14	39	-18	13	14
CC1CCCC12NC(=O)NC2=O (stereo not drawn)	x	x	x	x	-5	x	x
COc1ccc(OCC(=O)Nc2ccc(C(=O)Nc3ccccc3C(=O)O)cc2)cc1	13	10	x	21	6	0	x
CC12CCC(C(=O)NCCCN3CCOCC3)(C(Br)C1=O)C2(C)C (stereo not drawn)	95*	-7	-7	-2	0	-8	1
CC[N+](C)(C)CC/C=C1/c2ccccc2Sc2ccc(Cl)cc21	-10	-13	20	7	x	11	x
COc1cccc(N2CCN(CC(=O)Nc3ccc(S(=O)(=O)N4CCCCCC4)cc3)CC2)c1	24	10	x	x	9	23	x
NC(=S)NNc1cccc2cccnc12	58*	17	48	7	-2	20	19
Nc1nc(SCc2ccc(Cl)cc2Cl)ns1	34	16	-38	12	x	25	x
CN(Cc1ccccc1)C(=O)CN1CCN(S(=O)(=O)c2ccc(Cl)c(Cl)c2)CC1	52*	16	x	x	21	19	33
Cc1ccc[n+](CC(=O)Nc2ccc(C)c(C)c2)c1	-1	6	5	0	1	-4	x
O=C(Cn1ncc(Cl)c(Cl)c1=O)c1ccc2c(c1)OCCO2	58*	-27	x	x	-3	-34	31
